{"source": "paper PMC4336329", "about": "(PLoS ONE, 2015)", "note": "Screen size: about 310,000 compounds; about 14,000 (4.5%) showed an effect of 50% or more. The effect is printed as a negative number. This excerpt belongs to a sample that is enriched for strong results.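 Further: peak tail current of the secondary pulse compared with the same well before compound.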", "data": [{"target": "human ether-à-go-go-related gene (hERG) potassium channel (human, UniProt Q12809)", "sequence (Q12809 whole entry, looked up)": "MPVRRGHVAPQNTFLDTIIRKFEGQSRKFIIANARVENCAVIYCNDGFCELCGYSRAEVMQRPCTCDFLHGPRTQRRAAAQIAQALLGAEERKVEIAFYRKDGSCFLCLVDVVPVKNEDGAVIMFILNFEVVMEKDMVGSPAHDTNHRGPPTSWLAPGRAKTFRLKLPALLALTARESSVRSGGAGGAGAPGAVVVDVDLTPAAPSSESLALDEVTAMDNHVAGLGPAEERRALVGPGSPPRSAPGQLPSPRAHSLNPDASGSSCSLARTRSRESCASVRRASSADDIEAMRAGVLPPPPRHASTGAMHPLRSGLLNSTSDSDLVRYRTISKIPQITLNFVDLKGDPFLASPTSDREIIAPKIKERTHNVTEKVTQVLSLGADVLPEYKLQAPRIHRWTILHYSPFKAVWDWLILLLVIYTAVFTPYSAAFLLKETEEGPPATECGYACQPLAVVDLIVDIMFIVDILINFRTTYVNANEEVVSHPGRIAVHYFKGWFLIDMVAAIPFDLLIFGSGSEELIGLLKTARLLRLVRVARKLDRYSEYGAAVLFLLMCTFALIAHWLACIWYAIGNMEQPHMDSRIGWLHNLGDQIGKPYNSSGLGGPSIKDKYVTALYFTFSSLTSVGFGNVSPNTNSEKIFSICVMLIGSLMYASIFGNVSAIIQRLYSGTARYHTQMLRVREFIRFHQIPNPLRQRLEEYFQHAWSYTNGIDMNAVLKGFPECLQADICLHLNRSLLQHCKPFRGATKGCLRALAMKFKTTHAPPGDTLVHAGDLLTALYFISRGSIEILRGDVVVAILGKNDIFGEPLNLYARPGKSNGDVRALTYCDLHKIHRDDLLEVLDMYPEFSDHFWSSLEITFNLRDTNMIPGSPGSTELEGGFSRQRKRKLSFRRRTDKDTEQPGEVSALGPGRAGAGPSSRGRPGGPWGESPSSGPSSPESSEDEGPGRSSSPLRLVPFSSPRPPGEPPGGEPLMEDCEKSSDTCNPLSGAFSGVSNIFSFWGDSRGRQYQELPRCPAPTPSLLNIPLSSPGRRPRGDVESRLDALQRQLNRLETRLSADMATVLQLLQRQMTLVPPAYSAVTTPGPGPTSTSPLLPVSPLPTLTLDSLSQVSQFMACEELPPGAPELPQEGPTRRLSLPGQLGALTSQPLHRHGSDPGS", "experiment": "primary screen, population patch clamp on CHO cells stably expressing hERG; higher = less effect of the substance", "units": {"hERG current change (%, negative = inhibition) at 10uM": "%"}, "values": [{"smiles": "CCN1C(=O)C(=C2C=C(C)N(Cc3ccco3)C(C)=C2)C(=O)N(CC)C1=S", "hERG current change (%, negative = inhibition) at 10uM": -35}, {"smiles": "Cc1cccc(N2CCN(c3nnnn3-c3ccccc3)CC2C)c1", "note": "(stereo not shown)", "hERG current change (%, negative = inhibition) at 10uM": -10.8}, {"smiles": "CC(=O)NCCn1c(SCc2cc(=O)n3cc(Cl)ccc3n2)nc2ccccc2c1=O", "hERG current change (%, negative = inhibition) at 10uM": -50.7}, {"smiles": "CCN(CC)CCNC(=O)COc1ccc(OC)cc1.Cl", "hERG current change (%, negative = inhibition) at 10uM": -9.07}, {"smiles": "Clc1ccc2[nH]c3c(NCCCN4CCOCC4)ncnc3c2c1", "hERG current change (%, negative = inhibition) at 10uM": -69.9}, {"smiles": "CCOC(=O)Cn1cc(C#N)c2ccccc21", "hERG current change (%, negative = inhibition) at 10uM": 15.1}, {"smiles": "COc1ccc2c(c1)C=C(CN1CCN(C(C)C)C(CCO)C1)CO2", "note": "(stereo not shown)", "hERG current change (%, negative = inhibition) at 10uM": 5.68}, {"smiles": "COc1ccccc1CN1C2CCCC1CC(NC(=O)/C=C/c1ccccc1)C2", "note": "(stereo not shown)", "hERG current change (%, negative = inhibition) at 10uM": -59.4}, {"smiles": "C=CCc1ccc(OCCCNCc2ccccc2)c(OC)c1.O=C(O)C(=O)O", "hERG current change (%, negative = inhibition) at 10uM": -57.4}, {"smiles": "COc1ccc(CN(C)CC(O)COc2ccc(-c3ccccc3)cc2)cc1OC", "note": "(stereo not shown)", "hERG current change (%, negative = inhibition) at 10uM": -69.4}, {"smiles": "Cl.O.O=c1c2ccccc2nc2n1CC/C2=C/N1CCN(c2cccc(C(F)(F)F)c2)CC1", "hERG current change (%, negative = inhibition) at 10uM": -28}, {"smiles": "O=C(NCc1ccncc1)C1CCN(S(=O)(=O)Cc2ccccc2)CC1", "hERG current change (%, negative = inhibition) at 10uM": -10.4}, {"smiles": "CC(C)(C)Nc1nc(NN)nc(NC(C)(C)C)n1", "hERG current change (%, negative = inhibition) at 10uM": 11.8}, {"smiles": "COc1ccc2c(c1)c(=O)cc(-c1ccccc1)n2C", "hERG current change (%, negative = inhibition) at 10uM": 0.0751}, {"smiles": "CC(C)(C)C(=O)Nc1cc2c3c(c1)CC(=O)N3CCC2", "hERG current change (%, negative = inhibition) at 10uM": 18.3}, {"smiles": "CCCn1c(=O)[nH]c(=O)c2c1nc(-c1ccc(OC)c(Br)c1)n2CCOC", "hERG current change (%, negative = inhibition) at 10uM": -20.1}, {"smiles": "CC(C)CN(CC(C)C)c1ccc(C=C2C(=O)NC(=S)NC2=O)cc1[N+](=O)[O-]", "hERG current change (%, negative = inhibition) at 10uM": 9.99}, {"smiles": "O=C(NCCN1CCN(c2ccccc2)CC1)C1(S(=O)(=O)c2ccc(Cl)cc2)CC1", "hERG current change (%, negative = inhibition) at 10uM": -50.2}, {"smiles": "NC(=O)CC(NC(=O)Cc1ccc(Cl)cc1)c1ccc(NC2CCN(Cc3ccccc3)CC2)c([N+](=O)[O-])c1", "note": "(stereo not shown)", "hERG current change (%, negative = inhibition) at 10uM": -18.5}, {"smiles": "COc1ccc(OC)c(NC(=O)COC(=O)CN2C(=O)NC3(CCCC3)C2=O)c1", "hERG current change (%, negative = inhibition) at 10uM": 7.58}, {"smiles": "Cc1ccc(CNC(=O)C2CCN(S(=O)(=O)c3ccc(Br)s3)CC2)cc1", "hERG current change (%, negative = inhibition) at 10uM": 3.77}, {"smiles": "CCn1c(CCCOc2ccc(Cl)cc2Cl)nnc1SCC(=O)Nc1cc(F)ccc1C", "hERG current change (%, negative = inhibition) at 10uM": -13.1}, {"smiles": "O=C(c1cc(F)ccc1F)C1CCCN(CCCc2ccccc2)C1", "note": "(stereo not shown)", "hERG current change (%, negative = inhibition) at 10uM": -73.2}, {"smiles": "COc1cc(C#N)ccc1OCC(=O)Nc1ccc(C)c(S(=O)(=O)N2CCOCC2)c1", "hERG current change (%, negative = inhibition) at 10uM": -36.1}, {"smiles": "CN(C)S(=O)(=O)c1ccc(NC(=O)CN2C(=O)NC(Cc3ccccc3)C2=O)cc1", "note": "(stereo not shown)", "hERG current change (%, negative = inhibition) at 10uM": 10.2}, {"smiles": "Cc1ccc(-c2nc(C#N)c(NCCCn3ccnc3)o2)cc1", "hERG current change (%, negative = inhibition) at 10uM": -21.9}, {"smiles": "Cc1cccc(NC(=O)CN2C(=O)S/C(=C\\c3ccccn3)C2=O)c1", "hERG current change (%, negative = inhibition) at 10uM": 30.2}, {"smiles": "Cc1ccccc1N1C(=O)C(Oc2ccc(Cl)cc2)C1CNCCCOC(C)C", "note": "(stereo not shown)", "hERG current change (%, negative = inhibition) at 10uM": -53.4}, {"smiles": "COC(=O)[C@H](Cc1ccccc1)NC(=O)N1CCCCCC1", "hERG current change (%, negative = inhibition) at 10uM": 13.5}, {"smiles": "COc1ccc(C2C(C#N)=C(C)NC3=C2S(=O)(=O)c2ccccc23)cc1", "note": "(stereo not shown)", "hERG current change (%, negative = inhibition) at 10uM": -38.6}, {"smiles": "CCOc1cc(C2NC(=O)NC2=O)ccc1O", "note": "(stereo not shown)", "hERG current change (%, negative = inhibition) at 10uM": 17.4}, {"smiles": "COc1cccc(NC(=O)COC(=O)CC(NC(N)=O)c2ccc(Cl)cc2)c1", "note": "(stereo not shown)", "hERG current change (%, negative = inhibition) at 10uM": -2.18}, {"smiles": "CCc1ccc2c(CN(C)Cc3ccc(OC(F)F)c(OC)c3)cc(=O)oc2c1", "hERG current change (%, negative = inhibition) at 10uM": -72.5}, {"smiles": "CCOC(=O)C1CCCN(C(=O)c2cc(Nc3ccc(OC)cc3)nc3ccccc23)C1", "note": "(stereo not shown)", "hERG current change (%, negative = inhibition) at 10uM": -15}, {"smiles": "CCn1c(C(=O)N2CCC(C(=O)N3CCN(c4ccccn4)CC3)CC2)cc2sccc21", "hERG current change (%, negative = inhibition) at 10uM": -60.5}, {"smiles": "c1ccc(Cc2nn3c(COc4ccccc4)nnc3s2)cc1", "hERG current change (%, negative = inhibition) at 10uM": 6.61}, {"smiles": "CC(C)Cn1c(N)c(C(=O)COC(=O)Cc2cccs2)c(=O)n(C)c1=O", "hERG current change (%, negative = inhibition) at 10uM": -51.7}, {"smiles": "COc1ccc2oc(C(=O)N(C)Cc3ccc(OC(F)F)cc3)c(C)c2c1", "hERG current change (%, negative = inhibition) at 10uM": -53.8}, {"smiles": "O=C(Nc1cccc(Cl)c1N1CCOCC1)c1ccc(Br)o1", "hERG current change (%, negative = inhibition) at 10uM": 6.64}, {"smiles": "C/C(=N\\NC(=O)c1ccc(CN2CCOCC2)cc1)c1ccc([N+](=O)[O-])cc1", "hERG current change (%, negative = inhibition) at 10uM": -7.18}, {"smiles": "O=C(CSc1nc(=O)n2ccccc2n1)N1N=C(c2cccs2)CC1c1ccc(F)cc1", "note": "(stereo not shown)", "hERG current change (%, negative = inhibition) at 10uM": -52.2}, {"smiles": "CCOc1cc(/C=N/NC(=O)CSc2cccc3cccnc23)ccc1O", "hERG current change (%, negative = inhibition) at 10uM": 9.6}, {"smiles": "Oc1ccc(Cl)cc1CNCc1ccc(Cl)cc1", "hERG current change (%, negative = inhibition) at 10uM": -3.68}, {"smiles": "CCOC(=O)Cn1c(=O)c2c(nc3n2CCCCN3c2ccc(OCC)cc2)n(C)c1=O", "hERG current change (%, negative = inhibition) at 10uM": -41.4}, {"smiles": "CCC1CCCCN1CCCNC(=O)CC1Oc2ccc(C)cc2NC1=O", "note": "(stereo not shown)", "hERG current change (%, negative = inhibition) at 10uM": -7.95}, {"smiles": "Cc1ccc(-c2nnc(N3CCCCC3)c3ccccc23)cc1S(=O)(=O)N(C)C", "hERG current change (%, negative = inhibition) at 10uM": -27}, {"smiles": "CC(=O)c1ccc(S(=O)(=O)N2CCC(c3nc4ccccc4[nH]3)CC2)cc1", "hERG current change (%, negative = inhibition) at 10uM": -54.3}, {"smiles": "O=C(COc1ccc(Cl)cc1)N(Cc1ccc(F)cc1)C1CCS(=O)(=O)C1", "note": "(stereo not shown)", "hERG current change (%, negative = inhibition) at 10uM": -63.3}, {"smiles": "CC(=O)Nc1ccc(CN2CCCC(CO)(Cc3cccc(Cl)c3)C2)cc1", "note": "(stereo not shown)", "hERG current change (%, negative = inhibition) at 10uM": -39.2}, {"smiles": "COCCCNC(=O)c1ccc2c(c1)OCO2", "hERG current change (%, negative = inhibition) at 10uM": -9.98}, {"smiles": "O=C(N/C(=C/c1ccc(F)cc1)C(=O)N1CCCCC1)c1ccco1", "hERG current change (%, negative = inhibition) at 10uM": -18.7}, {"smiles": "COc1ccc(C(=O)N=c2sc3c(C)ccc(OC)c3n2C)cc1", "hERG current change (%, negative = inhibition) at 10uM": 6.32}, {"smiles": "Cc1c(C(=O)Nc2ccc(F)c(F)c2)oc2ccc(S(=O)(=O)N3CCCCC3)cc12", "hERG current change (%, negative = inhibition) at 10uM": -0.731}, {"smiles": "O=C(c1ccc(F)cc1)C1CCN(C(=O)NCc2ccccc2)CC1", "hERG current change (%, negative = inhibition) at 10uM": -6.67}, {"smiles": "CCOC(=O)c1c(NC(=O)C2COc3ccccc3O2)sc2c1CC(C)(C)NC2(C)C", "note": "(stereo not shown)", "hERG current change (%, negative = inhibition) at 10uM": -12.1}, {"smiles": "COC(=O)C(NC(=O)c1ccc(OC)cc1)(Nc1ncc(S(=O)(=O)c2ccc([N+](=O)[O-])cc2)s1)C(F)(F)F", "note": "(stereo not shown)", "hERG current change (%, negative = inhibition) at 10uM": -5.41}, {"smiles": "CN1CCN(C(=O)c2ccc(C3SCC(=O)N3Cc3ccco3)cc2)CC1", "note": "(stereo not shown)", "hERG current change (%, negative = inhibition) at 10uM": 6.13}, {"smiles": "CCCCC[C@H]1CN(C2CCCCC2)C(=O)[C@@H]1CC(=O)NCc1ccccc1", "hERG current change (%, negative = inhibition) at 10uM": -67.7}, {"smiles": "O=C(c1cc(-c2cccnc2)nc2ccc(Cl)cc12)N1CCN(S(=O)(=O)c2cccs2)CC1", "hERG current change (%, negative = inhibition) at 10uM": -4.28}, {"smiles": "Cc1oc2c(O)c(O)ccc2c(=O)c1-c1ccc(Cl)cc1", "hERG current change (%, negative = inhibition) at 10uM": -11.3}, {"smiles": "O=C(NC1CCCC1)c1cc2c(=O)n3ccccc3nc2s1", "hERG current change (%, negative = inhibition) at 10uM": -9.33}, {"smiles": "O=C(Cc1csc(-c2ccccc2)n1)NCc1ccco1", "hERG current change (%, negative = inhibition) at 10uM": -1.66}, {"smiles": "Cc1cccc(NC(=O)c2oc3c(c2C)C(=O)CC(C)(C)C3)n1", "hERG current change (%, negative = inhibition) at 10uM": -14.9}, {"smiles": "c1ccc(CNc2nc(-c3cccnc3)nc3ccccc23)cc1", "hERG current change (%, negative = inhibition) at 10uM": -23.4}]}]}
